# Screening results as filed in PubChem BioAssay.
# An excerpt weighted towards active compounds, which were near 10% of everything screened.
# MCF10A rereplic: induces DNA re-replication in MCF 10a normal breast cells; 2.9% of 350,000 active; MCF 10A DNA re-replication, Hoechst nuclear intensity, 48 h; AID 624296; Potency, µM (series often up to 46.1 µM), most hits filed as activators; also: nearly all actives have a fitted effect of over 50% in size
# SW480 rereplic: induces DNA re-replication in SW480 colon adenocarcinoma cells; SW480 DNA re-replication, Hoechst DNA content imaging, 48 h; Potency, µM (titrated, usually from 46.1 µM), hits mostly activators; 1.8% of 340,000 active; AID 624297; also: nearly all actives have a fitted effect of over 55% in size
#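 Image-based read-out: total Hoechst fluorescence of nuclei (405 nm excitation, 500-530 nm emission), with hits raising the fraction of high-intensity nuclei. SW480 colon cells incubated 48 hr with compounds at 37 C.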
# RORgamma inh: blocks mouse ROR gamma transcriptional activity. Potency, µM (titrated, usually from 53.6 µM), most hits filed as inhibitors. AID 2551. 5.4% of 310,000 active. Drosophila S2 Gal4-RORgamma UAS-luciferase reporter, 20 h. P51450; also: nearly all actives have a fitted effect of over 60% in size
# Target sequence (P51450 whole entry, looked up, the tested form may be a part): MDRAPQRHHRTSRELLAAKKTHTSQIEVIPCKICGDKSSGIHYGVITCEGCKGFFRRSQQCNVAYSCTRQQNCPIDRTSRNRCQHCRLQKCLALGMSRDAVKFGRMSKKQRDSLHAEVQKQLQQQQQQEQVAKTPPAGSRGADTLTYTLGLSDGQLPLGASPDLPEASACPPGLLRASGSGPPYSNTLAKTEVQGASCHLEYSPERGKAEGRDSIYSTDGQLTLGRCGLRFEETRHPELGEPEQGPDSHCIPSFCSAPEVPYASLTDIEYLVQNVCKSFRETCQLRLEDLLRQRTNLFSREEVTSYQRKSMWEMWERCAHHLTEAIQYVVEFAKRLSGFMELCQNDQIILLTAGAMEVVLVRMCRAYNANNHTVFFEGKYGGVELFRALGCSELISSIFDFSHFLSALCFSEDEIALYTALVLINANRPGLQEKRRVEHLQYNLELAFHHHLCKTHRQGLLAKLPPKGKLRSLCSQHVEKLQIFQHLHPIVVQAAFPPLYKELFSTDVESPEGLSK
#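 Drosophila Schneider cells stably carrying a metallothionein-driven Gal4 DBD–ROR gamma fusion and a UAS-Photinus luciferase reporter were exposed to compound for 1 hr, then induced with copper sulfate (700 uM final) for 20 hr at ambient temperature before luminescence reading.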
# Gal4-VP16 FLuc: counter-screen for ROR gamma inhibitors: Gal4-VP16 reporter; 3.5% of 310,000 active; Potency, µM (series often up to 53.6 µM), most hits filed as inhibitors; AID 2546; Drosophila S2 Gal4-VP16 UAS-luciferase, luminescence, 20 h;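 also: Gal4-VP16 expression switched on by copper sulfate through the metallothionein promoter; nearly all actives have a fitted effect of over 50% in size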
# ELG1 repair inh: ELG1-dependent DNA repair inhibition; HEK293T ELG1-luciferase reporter, luminescence, 16 h; DNA damage induced by 5-fluorouridine; Potency, µM (titrated, usually from 46.1 µM), actives largely listed as inhibitors; 2.3% of 330,000 active; also: nearly all actives have a fitted effect of over 55% in size
#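 Reporter activity after DNA damage by 5-fluorouridine is monitored. Compound-treated cells incubate 16 hr at 37 °C, then ONE-Glo is added for 30 min before luminescence reading.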
# A number is an active result; – = inactive; ? = inconclusive; · = not tested or not shown; [ ] = dose if it differs, or a comment. Calls follow the shape of the dose curve; as a rule, active = well fitted curve in the direction sought with a large enough effect; inconclusive = small, poorly fitted or top-dose-only effect, or another doubt; inactive = no such curve, though single readings can be large; an effect the other way counts as inactive or inconclusive.
SMILES,MCF10A rereplic,SW480 rereplic,RORgamma inh,Gal4-VP16 FLuc,ELG1 repair inh
C=CCCC1(C)C(=O)N(c2ccccc2)c2ccccc21 (stereo unspecified),?,18µM,–,–,?
CCC(C(=O)NC(C)(C)C)N(Cc1ccc(F)cc1)C(=O)c1snc(C(N)=O)c1N (stereo unspecified),–,–,?,–,–
Cc1ccc(Cl)cc1NC(=S)N1CCCCCC1,–,–,10µM,?,?
CC(C)C[C@H](NC(=O)[C@@H]1CCCN1C(=O)[C@H](Cc1ccccc1)NC(=O)[C@H](C)NC(=O)[C@H](CCC(=O)O)NC(=O)[C@H](C)NC(=O)[C@H](CO)NC(=O)[C@H](CCC(=O)O)NC(=O)[C@H](CC(=O)O)NC(=O)[C@H](CCC(=O)O)NC(=O)[C@H](C)NC(=O)CNC(=O)[C@H](CC(N)=O)NC(=O)[C@@H]1CCCN1C(=O)[C@H](Cc1ccc(O)cc1)NC(=O)[C@@H](NC(=O)[C@H](CCCCN)NC(=O)[C@@H](NC(=O)[C@@H]1CCCN1C(=O)[C@@H](N)CCCNC(=N)N)C(C)C)C(C)C)C(=O)N[C@@H](CCC(=O)O)C(=O)N[C@@H](Cc1ccccc1)C(=O)O,·,·,–,–,·
CCCn1nc(NC(=O)c2ccccn2)c2cc3cc(C)ccc3nc21,?,7.3µM,–,–,?
COC(=O)c1ccc(NC(=O)CC(=O)Nc2ccc(C(=O)OC)cc2)cc1,15µM,–,–,–,–
Cc1cc(C)nc(SCCn2c(N3CC(C)OC(C)C3)nc3c2c(=O)n(C)c(=O)n3C)n1 (stereo unspecified),–,–,–,–,–
CCCCOc1ccc(C(=O)Nc2ccncc2)cc1,?,–,?,7.9µM,?
CCn1c(COc2ccccc2OC)nc2ccccc21,–,?,13µM,?,?
O=C(Nc1nc2ccccc2[nH]1)c1ccc(Cl)cc1,–,–,13µM,2.8µM,?
COc1ccccc1/C=N/OC(=O)c1ccc(C)cc1,–,–,–,–,–
Cc1ccc(C)c(-n2c3nc(=O)[nH]c(=O)c-3cc3cc([N+](=O)[O-])ccc32)c1,?,3.2µM,10µM,11µM,–
CCOc1ccc(-c2cn(-c3ccccc3OC)c(=S)[nH]2)cc1,?,?,3.55µM,8.91µM,–
Cc1cccc(C)c1NC(=O)CNC(=O)c1c(C)nn(-c2ccccc2)c1Cl,–,–,·,·,–
CCc1ccc2[nH]c(=O)c(CN(CCN(C)C)C(=S)NCc3ccco3)cc2c1,–,–,–,–,–
Cc1cc2n(n1)SC(Nc1cccc3ccccc13)N2 (stereo unspecified),–,–,2µM,4.47µM,?
Cc1cc(C(=O)N/N=C2\CC(=O)CC(C)(C)C2)c(C)n1-c1ccc(F)cc1,–,–,–,–,–
COc1ccccc1CNC(=O)COC(=O)c1ccc(C)c(S(=O)(=O)N2CCOCC2)c1,–,–,·,·,–
Cc1nc2cc(F)ccc2n1C1CCN(C(=O)c2ccc(F)cc2F)CC1,–,–,–,–[10 µM],9.2µM
CCc1ccc(-c2nc(NC(=S)NC(=O)c3cccs3)sc2C)cc1,–,–,?,3.2µM,–
CCn1cc(CN2CCC(C(=O)Nc3ccc(Oc4ccccc4F)cc3)CC2)c(C)n1,21µM,?,–,–,–
C/C(Cl)=C/Cn1c(NCCN(C)C)nc2c1c(=O)n(C)c(=O)n2C,–,–,–,–,–
O=c1c2cc(N3CCOCC3)ccc2[nH]c(=S)n1Cc1cccc(Cl)c1,?,–,3.55µM,5.62µM,–
C=C(C)CNC(=S)N/N=C/c1c(F)cccc1F,–,–,1.8µM,6.3µM,–
COc1ccc(OC)c(NC(=O)CCn2c(=S)[nH]c3ccccc3c2=O)c1,–,–,–,–,–
SMILES,MCF10A rereplic,SW480 rereplic,RORgamma inh,Gal4-VP16 FLuc,ELG1 repair inh
OCc1ccc(O)c2ncccc12,?,16µM,13µM,18µM,?
COc1cccc(-c2csc(NC(=O)Oc3ccccc3)n2)c1,?,–,–,–,?
CC(C)(C)C(=O)Nc1ccc(/C=C/C(=O)c2ccco2)cc1,?,–,10µM,–,?
Cc1cc(NC(=O)CSc2ncccc2C(=O)O)no1,–,–,–,–,–
CCc1ccc(-c2nc(CSCC(=O)N3CCN(c4ncccn4)CC3)c(C)o2)cc1,–,–,16µM,16µM,15µM
COc1cccc(C(=O)N/N=C(\CC(C)C)c2ccccc2)c1,–,–,–,–,–
CC(OC(=O)C1CC(=O)N(Cc2ccco2)C1)C(=O)Nc1cccc(C#N)c1 (stereo unspecified),–,5.8µM,·,·,–
Cc1c(C(=O)N2CCOCC2)oc2ccccc12,–,–,·,·,?
CS(=O)(=O)N1N=C(c2ccco2)CC1c1ccc(Cl)cc1Cl (stereo unspecified),–,–,–,–,–
CCc1ccc(C2=NN(c3ccc(S(N)(=O)=O)cc3)C(c3ccc(F)cc3)C2)cc1 (stereo unspecified),?,9.2µM,?,?,–
COc1ccc(N(CC(=O)Nc2ccccc2OC)S(=O)(=O)c2ccc(NC(C)=O)cc2)cc1,13µM,18µM,–,–,?
Cc1nc(CC(=O)N2CCN(S(=O)(=O)c3ccccc3C#N)CC2)cs1,–,–,–,–,–
O=S1(=O)CCC(NC(=S)SCCOc2ccccc2)C1 (stereo unspecified),–,–[1.84 µM],–,–,–
CCN1C/C(=C/c2cccs2)c2nc3ccccc3c(C(=O)O)c2C1,–,–,–,–,–
CCOc1ccc(NC(=S)NCCCN2CCN(c3ccc(OC)cc3)CC2)cc1,–,–,5µM,?,?
COc1ccc(-c2cn(Cc3ccc(C(=O)NCc4ccc(C)cc4)cc3)c(C(C)N)n2)cc1 (stereo unspecified),–,–,·,·,?
O=C(c1cnn2c(C(F)(F)F)cc(-c3cccs3)nc12)N1CCOCC1,?,?,–,–,?
O=C(N/N=C/c1ccc(Br)s1)c1ccco1,–,–,6.31µM,10µM,?
CC(C)(C)C(=O)NC(=S)NNC(=O)c1sc2ccccc2c1Cl,12µM,?,0.63µM,0.56µM,?
COCC(C)N1CCC(Oc2ccc(C(=O)NCc3ccccn3)cc2)CC1 (stereo unspecified),–,–,–,–,–
CCCCCCCCCCCCCCCC(=O)OC(CC(=O)O)C[N+](C)(C)C (stereo unspecified),–,0.58µM,·,·,?
CC(C)c1ccc(OCC(=O)Nc2ccccc2C(=O)N2CCOCC2)cc1,–,–,–,–,–
C[C@H]1CN([C@@H](C)CO)C(=O)Cc2cc(NC(=O)Cn3cnnn3)ccc2O[C@H]1CN(C)Cc1ccncc1,–,–,·,·,–
O=C(Nc1nc2cc3c(cc2s1)OCCO3)c1ccc(N2C(=O)CCC2=O)cc1,–,–,–,–,?
S=c1[nH]nc(C2CCCCC2)n1/N=C/c1ccc(Br)cc1,?,–,1.41µM,?,–
Cc1ccc(Nc2nc(N)nc(CN3CCN(Cc4ccc5c(c4)OCO5)CC3)n2)cc1C,–,–,?,–,13µM
O=C(NC(=S)NC1CCCC1)c1ccccc1,–,–,7.1µM,10µM,?
